The source made the active and inactive calls. The calls were made as follows: active = hit-call score of the fitted dose curve at least 0.9, where 1 is the maximum; inactive = score below 0.9.
Legend:
[1] = read-out: TIMP metallopeptidase inhibitor 2 (TIMP2), TIMP2 (gene 7077); experiment: BSK_KF3CT_TIMP2: BioMAP Diversity Plus: KF3CT Assay for TIMP metallopeptidase inhibitor 2 (TIMP2) Biomarker Activity (AID 2283071); conditions: primary human keratinocytes with fibroblasts; actives raise or lower the signal
Outline: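 Keratinocyte–fibroblast co-culture, 24 h exposure; TIMP-2 ELISA, DMSO-normalised bidirectional fit. Parallel SRB (0.1%, TCA-fixed, 560 nm) total-protein staining gauges cytotoxicity.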

[2] = read-out: Transforming growth factor beta 1 (TGFb1), TGFB1 (gene 7040); experiment: BSK_KF3CT_TGFb1: BioMAP Diversity Plus: KF3CT Assay for Transforming growth factor beta 1 (TGFb1) Biomarker Activity (AID 2283072); conditions: primary human keratinocytes with fibroblasts; actives raise or lower the signal
Outline: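 Signal changes in either direction, relative to DMSO, define activity here. TGF-b1 is read by ELISA from a human keratinocyte-fibroblast co-culture 24 h post-dose.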

[3] = read-out: C-C motif chemokine 2 (Homo sapiens) (UniProt P13500); experiment: BSK_KF3CT_MCP1: BioMAP Diversity Plus: KF3CT Assay for Monocyte Chemoattractant Protein 1 (MCP1/CCL2) Biomarker Activity (AID 2283073); conditions: primary human keratinocytes with fibroblasts; actives raise or lower the signal
Outline: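 ELISA readout of MCP-1 after 24 h chemical dosing of a human skin primary co-culture of keratinocytes and foreskin fibroblasts. Activity was fitted in both directions against DMSO.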

[4] = read-out: Matrix Metallopeptidase 9 (MMP9), MMP9 (gene 4318); experiment: BSK_KF3CT_MMP9: BioMAP Diversity Plus: KF3CT Assay for Matrix Metallopeptidase 9 (MMP9) Biomarker Activity (AID 2283074); conditions: primary human keratinocytes with fibroblasts; actives raise or lower the signal
Outline: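 Human keratinocyte/foreskin fibroblast co-culture; compound added; 24 h; MMP-9 by ELISA; bidirectional fit vs DMSO baseline.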

[5] = read-out: urokinase plasminogen activator (uPA), PLAU (gene 5328); experiment: BSK_KF3CT_uPA: BioMAP Diversity Plus: KF3CT Assay for urokinase plasminogen activator (uPA) Biomarker Activity (AID 2283075); conditions: primary human keratinocytes with fibroblasts; actives raise or lower the signal
Outline: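 ELISA readout of uPA, analyzed for signal gain or loss relative to DMSO, from a human primary keratinocyte–foreskin fibroblast co-culture measured 24 h after chemical treatment.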

CD40, CD40 (gene 958) [6] = experiment: BSK_LPS_CD40: BioMAP Diversity Plus: LPS Assay for CD40 Biomarker Activity (AID 2283076); conditions: primary human HUVEC with PBMC; actives raise or lower the signal
Outline: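 Cells were dosed, incubated 24 h, then assayed for CD40 by ELISA. Gain or loss of signal was analysed relative to DMSO controls. The culture paired human umbilical vein endothelium with peripheral blood mononuclear cells.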

[7] = read-out: E-selectin (Homo sapiens) (UniProt P16581); experiment: BSK_LPS_Eselectin: BioMAP Diversity Plus: LPS Assay for Eselectin Biomarker Activity (AID 2283077); conditions: primary human HUVEC with PBMC; actives raise or lower the signal
Outline: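 Primary human vascular co-culture (endothelium plus PBMC) was dosed with chemical, then E-selectin quantified by ELISA at 24 h. Endpoint values derive from bidirectional curve fitting relative to DMSO.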

[8] = read-out: Interleukin-8 (IL8), CXCL8 (gene 3576); experiment: BSK_LPS_IL8: BioMAP Diversity Plus: LPS Assay for Interleukin-8 (IL8) Biomarker Activity (AID 2283078); conditions: primary human HUVEC with PBMC; actives raise or lower the signal
Outline: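 Readout is IL-8 by ELISA, taken 24 h after compounds were added to LPS-stimulated endothelial/PBMC co-cultures. Both increases and decreases relative to DMSO control were scored through bidirectional fitting.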

[9] = BSK_LPS_SRB: Viability Assessment in the BioMAP Diversity Plus: LPS Assay (AID 2283079); conditions: primary human HUVEC with PBMC;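 also: total protein by sulforhodamine B absorbance as a cytotoxicity measure; measured one day after compound addition; fitted in both directions against DMSO so loss or gain of signal counts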
Outline: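 Readout is SRB absorbance at 560 nm (0.1% stain, TCA-fixed parallel cultures) as a total-protein cytotoxicity measure. Cells: primary human umbilical vein endothelium plus peripheral blood mononuclear cells, 24 h after chemical exposure; DMSO served as baseline.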

[10] = read-out: Interleukin-1 alpha (IL1a), IL1A (gene 3552); experiment: BSK_LPS_IL1a: BioMAP Diversity Plus: LPS Assay for Interleukin-1 alpha (IL1a) Biomarker Activity (AID 2283080); conditions: primary human HUVEC with PBMC; actives raise or lower the signal
Outline: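 ELISA read-out of IL-1 alpha from a human primary vascular co-culture (endothelium plus PBMC) under LPS, sampled 24 hours post-dosing. Activity was fitted in both directions relative to DMSO controls.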

[11] = read-out: Monocyte Chemoattractant Protein-1 (MCP1), CCL2 (gene 6347); experiment: BSK_LPS_MCP1: BioMAP Diversity Plus: LPS Assay for Monocyte Chemoattractant Protein-1 (MCP1) Biomarker Activity (AID 2283081); conditions: primary human HUVEC with PBMC; actives raise or lower the signal
Outline: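 Human endothelial–PBMC co-cultures were dosed with chemical, then LPS-driven MCP-1 levels were quantified by ELISA at 24 h. Activity in either direction was fitted versus DMSO negative control.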

[12] = BSK_LPS_PGE2: BioMAP Diversity Plus: LPS Assay for Prostaglandin E2 (PGE2) Biomarker Activity (AID 2283082); conditions: primary human HUVEC with PBMC; actives raise or lower the signal
Outline: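 Endpoint derived from bidirectional curve fitting versus DMSO of ELISA-measured PGE2 in LPS-stimulated human primary vascular co-culture (HUVEC with PBMC) harvested at 24 h.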

[13] = read-out: Macrophage colony-stimulating factor (MCSF), CSF1 (gene 1435); experiment: BSK_LPS_MCSF: BioMAP Diversity Plus: LPS Assay for Macrophage colony-stimulating factor (MCSF) Biomarker Activity (AID 2283083); conditions: primary human HUVEC with PBMC; actives raise or lower the signal
Outline: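 ELISA readout of M-CSF after 24 h compound exposure in a human endothelial/PBMC co-culture. Activity, in either direction, is fitted relative to DMSO vehicle.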

[14] = read-out: Tissue Factor, F3 (gene 2152); experiment: BSK_LPS_TissueFactor: BioMAP Diversity Plus: LPS Assay for Tissue Factor Biomarker Activity (AID 2283084); conditions: primary human HUVEC with PBMC; actives raise or lower the signal
Outline: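 ELISA signal for cell-surface Tissue Factor (CD142) was read 24 h after compound dosing of an LPS-stimulated human endothelial–PBMC primary co-culture. Gain or loss of signal was scored relative to DMSO.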

[15] = read-out: Tumor necrosis factor (Homo sapiens) (UniProt P01375); experiment: BSK_LPS_TNFa: BioMAP Diversity Plus: LPS Assay for Tumour Necrosis Factor alpha (TNFa) Biomarker Activity (AID 2283085); conditions: primary human HUVEC with PBMC; actives raise or lower the signal
Outline: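 Primary human vascular co-culture of HUVEC and PBMC; TNFa ELISA 24 h after treatment, analysed as increase or decrease relative to DMSO control.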

[16] = read-out: Vascular cell adhesion molecule 1 (VCAM1), VCAM1 (gene 7412); experiment: BSK_LPS_VCAM1: BioMAP Diversity Plus: LPS Assay for Vascular cell adhesion molecule 1 (VCAM1) Biomarker Activity (AID 2283086); conditions: primary human HUVEC with PBMC; actives raise or lower the signal
Outline: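 Primary human vascular co-culture (umbilical vein endothelium plus PBMC) stimulated with LPS received chemical; 24 h later VCAM-1 was read by ELISA. Overt cytotoxicity was assessed by sulforhodamine B staining of parallel cultures at the same time point.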

CD38, CD38 (gene 952) = experiment: BSK_SAg_CD38: BioMAP Diversity Plus: SAg Assay for CD38 Biomarker Activity (AID 2283087); conditions: primary human HUVEC with PBMC; actives raise or lower the signal
Outline: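 Fluorescence ELISA of cell-surface CD38 served as the read-out, with either increase or decrease fitted against DMSO controls. Cells were a human umbilical vein endothelium plus PBMC co-culture under SEB/TSST-1 stimulation, measured 24 h after dosing.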

CD40, CD40 (gene 958) [17] = experiment: BSK_SAg_CD40: BioMAP Diversity Plus: SAg Assay for CD40 Biomarker Activity (AID 2283088); conditions: primary human HUVEC with PBMC; actives raise or lower the signal
Outline: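 Compounds were dosed onto a human primary endothelial–PBMC co-culture, and after 24 h CD40 was quantified by ELISA using a fluorescence signal. Activity in either direction was fitted relative to DMSO.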

CD69, CD69 (gene 969) = experiment: BSK_SAg_CD69: BioMAP Diversity Plus: SAg Assay for CD69 Biomarker Activity (AID 2283089); conditions: primary human HUVEC with PBMC; actives raise or lower the signal
Outline: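 HUVEC co-cultured with PBMC were dosed with chemical, and CD69 was measured by ELISA with fluorescence read-out 24 h later. Bidirectional curve fitting used DMSO as negative control and activity baseline.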

[18] = read-out: Monocyte Chemoattractant Protein-1 (MCP1), CCL2 (gene 6347); experiment: BSK_SAg_MCP1: BioMAP Diversity Plus: SAg Assay for Monocyte Chemoattractant Protein-1 (MCP1) Biomarker Activity (AID 2283090); conditions: primary human HUVEC with PBMC; actives raise or lower the signal
Outline: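 MCP-1 levels in the endothelial–PBMC SAg co-culture were quantified by ELISA at 24 h post-dosing; both increases and decreases versus DMSO scored. Cytotoxicity monitored by SRB total protein in parallel cultures.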

Tumor necrosis factor (Homo sapiens), sequence (P01375 whole entry, looked up): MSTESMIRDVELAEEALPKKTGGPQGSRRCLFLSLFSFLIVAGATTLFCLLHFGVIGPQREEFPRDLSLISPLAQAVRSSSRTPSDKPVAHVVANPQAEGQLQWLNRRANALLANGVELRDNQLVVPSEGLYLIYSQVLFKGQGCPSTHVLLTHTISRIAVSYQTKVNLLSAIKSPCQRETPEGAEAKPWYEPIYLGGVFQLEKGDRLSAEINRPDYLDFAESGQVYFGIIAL
E-selectin (Homo sapiens), sequence (P16581 whole entry, looked up): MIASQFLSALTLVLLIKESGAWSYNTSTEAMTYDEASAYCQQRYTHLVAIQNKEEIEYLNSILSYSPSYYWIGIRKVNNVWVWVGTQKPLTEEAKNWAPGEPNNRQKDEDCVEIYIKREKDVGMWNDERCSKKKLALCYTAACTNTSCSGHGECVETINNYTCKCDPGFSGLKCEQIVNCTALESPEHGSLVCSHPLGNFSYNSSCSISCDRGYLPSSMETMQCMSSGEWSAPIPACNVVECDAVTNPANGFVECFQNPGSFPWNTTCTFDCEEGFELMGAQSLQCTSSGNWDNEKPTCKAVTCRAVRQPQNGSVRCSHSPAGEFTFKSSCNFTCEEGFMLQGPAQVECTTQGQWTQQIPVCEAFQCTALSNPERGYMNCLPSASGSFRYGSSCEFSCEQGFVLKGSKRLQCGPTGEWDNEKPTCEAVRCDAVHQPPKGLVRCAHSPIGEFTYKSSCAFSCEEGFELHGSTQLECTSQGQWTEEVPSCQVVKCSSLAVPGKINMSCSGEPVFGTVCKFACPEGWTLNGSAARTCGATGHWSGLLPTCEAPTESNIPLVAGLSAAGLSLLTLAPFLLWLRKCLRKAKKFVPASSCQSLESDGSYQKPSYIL

OCCCl
outcome [1]: inactive | outcome [2]: inactive | outcome [3]: inactive | outcome [4]: inactive | outcome [5]: inactive | outcome (CD40, CD40 (gene 958) [6]): inactive | outcome [7]: inactive | outcome [8]: inactive | outcome [9]: inactive | outcome [10]: inactive | outcome [11]: inactive | outcome [12]: inactive | outcome [13]: inactive | outcome [14]: inactive | outcome [15]: inactive | outcome [16]: inactive | outcome (CD38, CD38 (gene 952)): inactive | outcome (CD40, CD40 (gene 958) [17]): inactive | outcome (CD69, CD69 (gene 969)): inactive | outcome [18]: inactive

CCCCCCCCOC(=O)c1ccc(C(=O)OCCCCCCCC)c(C(=O)OCCCCCCCC)c1
outcome [1]: inactive | outcome [2]: inactive | outcome [3]: inactive | outcome [4]: inactive | outcome [5]: inactive | outcome (CD40, CD40 (gene 958) [6]): inactive | outcome [7]: inactive | outcome [8]: inactive | outcome [9]: inactive | outcome [10]: inactive | outcome [11]: inactive | outcome [12]: inactive | outcome [13]: inactive | outcome [14]: inactive | outcome [15]: inactive | outcome [16]: inactive | outcome (CD40, CD40 (gene 958) [17]): inactive | outcome (CD69, CD69 (gene 969)): inactive | outcome [18]: inactive

O=C1CCCO1
outcome [1]: inactive | outcome [2]: inactive | outcome [3]: inactive | outcome [4]: inactive | outcome [5]: inactive | outcome (CD40, CD40 (gene 958) [6]): inactive | outcome [7]: inactive | outcome [8]: inactive | outcome [9]: inactive | outcome [10]: inactive | outcome [11]: inactive | outcome [13]: inactive | outcome [14]: inactive | outcome [15]: inactive | outcome [16]: inactive | outcome (CD40, CD40 (gene 958) [17]): inactive | outcome (CD69, CD69 (gene 969)): inactive | outcome [18]: inactive

CNC(=O)Oc1cccc2c1OC(C)(C)C2
outcome [1]: inactive | outcome [2]: inactive | outcome [3]: inactive | outcome [4]: inactive | outcome [5]: inactive | outcome (CD40, CD40 (gene 958) [6]): inactive | outcome [7]: inactive | outcome [8]: inactive | outcome [9]: inactive | outcome [10]: inactive | outcome [11]: inactive | outcome [12]: inactive | outcome [13]: inactive | outcome [14]: inactive | outcome [15]: inactive | outcome [16]: inactive | outcome (CD38, CD38 (gene 952)): inactive | outcome (CD40, CD40 (gene 958) [17]): inactive | outcome (CD69, CD69 (gene 969)): inactive | outcome [18]: inactive

Cc1cccc(N)c1N
outcome [1]: inactive | outcome [2]: inactive | outcome [3]: inactive | outcome [4]: inactive | outcome [5]: inactive | AC50 (CD40, CD40 (gene 958) [6]): 7.51 µM (active) | outcome [7]: inactive | AC50 [8]: 20 µM (active) | outcome [9]: inactive | outcome [10]: inactive | outcome [11]: inactive | AC50 [13]: 7.16 µM (active) | outcome [14]: inactive | outcome [15]: inactive | AC50 [16]: 14.3 µM (active) | outcome (CD38, CD38 (gene 952)): inactive | outcome (CD40, CD40 (gene 958) [17]): inactive | outcome (CD69, CD69 (gene 969)): inactive | outcome [18]: inactive

CCCSC(=O)N(CCC)CCC
outcome [1]: inactive | outcome [2]: inactive | outcome [3]: inactive | outcome [4]: inactive | outcome [5]: inactive | outcome (CD40, CD40 (gene 958) [6]): inactive | outcome [7]: inactive | outcome [8]: inactive | outcome [9]: inactive | outcome [10]: inactive | outcome [11]: inactive | outcome [12]: inactive | outcome [13]: inactive | outcome [14]: inactive | outcome [15]: inactive | outcome [16]: inactive | outcome (CD38, CD38 (gene 952)): inactive | outcome (CD40, CD40 (gene 958) [17]): inactive | outcome (CD69, CD69 (gene 969)): inactive | outcome [18]: inactive

From PubChem BioAssay (EPA / NIEHS)
